# Assay results from article PMC11062922 (Nature Chemical Biology, 2023).
# Where two headings read alike, the source gives them in different places.
# Columns and labels:
# AURKB = details: read-out: apparent Kd, n = 1
# CDKL5 = details: read-out: apparent Kd, n = 1
# [1] = compound concentrations:100 nM and 1000 nM (sheet 'Lestaurtinib' of Supplementary Table 1),run:Lestaurtinib_02438_R3,Plate:MR008
# [2] = compound concentrations:100 nM and 1000 nM (sheet 'Lestaurtinib' of Supplementary Table 1),run:Lestaurtinib_02443_R2,Plate:MR009
# [3] = compound concentrations:100 nM and 1000 nM (sheet 'Lestaurtinib' of Supplementary Table 1),run:Lestaurtinib_02473_R1,Plate:MR010
# [4] = compound concentrations:100 nM and 1000 nM (sheet 'Lestaurtinib' of Supplementary Table 1),run:Lestaurtinib_02487_R1,Plate:MR012
# [5] = compound concentrations:100 nM and 1000 nM (sheet 'Lestaurtinib' of Supplementary Table 1),run:Lestaurtinib_02487_R2,Plate:MR012
# [6] = compound concentrations:100 nM and 1000 nM (sheet 'Lestaurtinib' of Supplementary Table 1),run:Lestaurtinib_02566_R1,Plate:MR014
# [7] = compound concentrations:100 nM and 1000 nM (sheet 'Lestaurtinib' of Supplementary Table 1),run:Lestaurtinib_02572_R1,Plate:MR015
substance,measurement,setting,value
Lestaurtinib,potency estimated from few doses,AURKB; [1],161 nM
same,potency estimated from few doses,"AURKB; compound concentrations:100 nM and 1000 nM (sheet 'Lestaurtinib' of Supplementary Table 1),run:Lestaurtinib_02443_R1,Plate:MR009",193 nM
same,potency estimated from few doses,AURKB; [2],260 nM
same,potency estimated from few doses,AURKB; [3],144 nM
same,potency estimated from few doses,AURKB; [4],224 nM
same,potency estimated from few doses,AURKB; [5],219 nM
same,potency estimated from few doses,"AURKB; compound concentrations:100 nM and 1000 nM (sheet 'Lestaurtinib' of Supplementary Table 1),run:Lestaurtinib_02496_R2,Plate:MR013",115 nM
same,potency estimated from few doses,AURKB; [6],273 nM
same,potency estimated from few doses,"AURKB; compound concentrations:100 nM and 1000 nM (sheet 'Lestaurtinib' of Supplementary Table 1),run:Lestaurtinib_02566_R2,Plate:MR014",297 nM
same,potency estimated from few doses,AURKB; [7],271 nM
same,potency estimated from few doses,"AURKB; compound concentrations:100 nM and 1000 nM (sheet 'Lestaurtinib' of Supplementary Table 1),run:Lestaurtinib_02572_R3,Plate:MR015",151 nM
same,potency estimated from few doses,"AURKB; compound concentrations:100 nM and 1000 nM (sheet 'Lestaurtinib' of Supplementary Table 1),run:Lestaurtinib_02577_R1,Plate:MR016",239 nM
same,potency estimated from few doses,"AURKB; compound concentrations:100 nM and 1000 nM (sheet 'Lestaurtinib' of Supplementary Table 1),run:Lestaurtinib_02584_R1,Plate:MR017",236 nM
same,potency estimated from few doses,"AURKB; compound concentrations:100 nM and 1000 nM (sheet 'Lestaurtinib' of Supplementary Table 1),run:Lestaurtinib_02584_R2,Plate:MR017",271 nM
same,potency estimated from few doses,"AURKB; compound concentrations:100 nM and 1000 nM (sheet 'Lestaurtinib' of Supplementary Table 1),run:Lestaurtinib_02584_R3,Plate:MR017",237 nM
same,potency estimated from few doses,"AURKB; compound concentrations:100 nM and 1000 nM (sheet 'Lestaurtinib' of Supplementary Table 1),run:Lestaurtinib_02601_R2,Plate:MR018",240 nM
same,potency estimated from few doses,"AURKB; compound concentrations:100 nM and 1000 nM (sheet 'Lestaurtinib' of Supplementary Table 1),run:Lestaurtinib_02606_R1,Plate:MR019",271 nM
same,potency estimated from few doses,"AURKB; compound concentrations:100 nM and 1000 nM (sheet 'Lestaurtinib' of Supplementary Table 1),run:Lestaurtinib_02624_R1,Plate:MR020",259 nM
same,potency estimated from few doses,"AURKB; compound concentrations:100 nM and 1000 nM (sheet 'Lestaurtinib' of Supplementary Table 1),run:Lestaurtinib_02624_R2,Plate:MR020",278 nM
same,potency estimated from few doses,"AURKB; compound concentrations:100 nM and 1000 nM (sheet 'Lestaurtinib' of Supplementary Table 1),run:Lestaurtinib_02624_R3,Plate:MR020",260 nM
same,potency estimated from few doses,"AURKB; compound concentrations:100 nM and 1000 nM (sheet 'Lestaurtinib' of Supplementary Table 1),run:Lestaurtinib_02724_R1,Plate:MR021",414 nM
same,potency estimated from few doses,"AURKB; compound concentrations:100 nM and 1000 nM (sheet 'Lestaurtinib' of Supplementary Table 1),run:Lestaurtinib_02724_R2,Plate:MR021",253 nM
same,potency estimated from few doses,"AURKB; compound concentrations:100 nM and 1000 nM (sheet 'Lestaurtinib' of Supplementary Table 1),run:Lestaurtinib_02724_R3,Plate:MR021",80.5 nM
same,potency estimated from few doses,"AURKB; compound concentrations:100 nM and 1000 nM (sheet 'Lestaurtinib' of Supplementary Table 1),run:Lestaurtinib_02741_R1,Plate:MR023",289 nM
same,potency estimated from few doses,"AURKB; compound concentrations:100 nM and 1000 nM (sheet 'Lestaurtinib' of Supplementary Table 1),run:Lestaurtinib_02741_R2,Plate:MR023",259 nM
same,potency estimated from few doses,"AURKB; compound concentrations:100 nM and 1000 nM (sheet 'Lestaurtinib' of Supplementary Table 1),run:Lestaurtinib_02748_R1,Plate:MR024",229 nM
same,potency estimated from few doses,"AURKB; compound concentrations:100 nM and 1000 nM (sheet 'Lestaurtinib' of Supplementary Table 1),run:Lestaurtinib_02748_R2,Plate:MR024",286 nM
same,potency estimated from few doses,"AURKB; compound concentrations:100 nM and 1000 nM (sheet 'Lestaurtinib' of Supplementary Table 1),run:Lestaurtinib_02752_R1,Plate:MR025",290 nM
same,potency estimated from few doses,"AURKB; compound concentrations:100 nM and 1000 nM (sheet 'Lestaurtinib' of Supplementary Table 1),run:Lestaurtinib_02765_R1,Plate:MR026",275 nM
same,potency estimated from few doses,"AURKB; compound concentrations:100 nM and 1000 nM (sheet 'Lestaurtinib' of Supplementary Table 1),run:Lestaurtinib_02765_R3,Plate:MR026",350 nM
same,potency estimated from few doses,"AURKB; compound concentrations:100 nM and 1000 nM (sheet 'Lestaurtinib' of Supplementary Table 1),run:Lestaurtinib_02766_R2,Plate:MR027",95.3 nM
same,potency estimated from few doses,"AURKB; compound concentrations:100 nM and 1000 nM (sheet 'Lestaurtinib' of Supplementary Table 1),run:Lestaurtinib_02768_R1,Plate:MR028",151 nM
same,potency estimated from few doses,"AURKB; compound concentrations:100 nM and 1000 nM (sheet 'Lestaurtinib' of Supplementary Table 1),run:Lestaurtinib_02768_R2,Plate:MR028",146 nM
same,potency estimated from few doses,"AURKB; compound concentrations:100 nM and 1000 nM (sheet 'Lestaurtinib' of Supplementary Table 1),run:Lestaurtinib_02768_R3,Plate:MR028",169 nM
same,potency estimated from few doses,"AURKB; compound concentrations:100 nM and 1000 nM (sheet 'Lestaurtinib' of Supplementary Table 1),run:Lestaurtinib_02795_R2,Plate:MR022",132 nM
same,potency estimated from few doses,"AURKB; compound concentrations:100 nM and 1000 nM (sheet 'Lestaurtinib' of Supplementary Table 1),run:Lestaurtinib_02795_R3,Plate:MR022",269 nM
same,potency estimated from few doses,"AURKB; compound concentrations:100 nM and 1000 nM (sheet 'Lestaurtinib' of Supplementary Table 1),run:Lestaurtinib_02802_R2,Plate:MR029",144 nM
same,potency estimated from few doses,"AURKB; compound concentrations:100 nM and 1000 nM (sheet 'Lestaurtinib' of Supplementary Table 1),run:Lestaurtinib_02802_R3,Plate:MR029",83.6 nM
same,potency estimated from few doses,"AURKB; compound concentrations:100 nM and 1000 nM (sheet 'Lestaurtinib' of Supplementary Table 1),run:Lestaurtinib_02896_R3,Plate:MR030",218 nM
same,potency estimated from few doses,"AURKB; compound concentrations:100 nM and 1000 nM (sheet 'Lestaurtinib' of Supplementary Table 1),run:Lestaurtinib_03172_R1,Plate:MR031",146 nM
same,potency estimated from few doses,"AURKB; compound concentrations:100 nM and 1000 nM (sheet 'Lestaurtinib' of Supplementary Table 1),run:Lestaurtinib_03172_R3,Plate:MR031",290 nM
same,potency estimated from few doses,"AURKB; compound concentrations:100 nM and 1000 nM (sheet 'Lestaurtinib' of Supplementary Table 1),run:Lestaurtinib_03252_R2,Plate:MR032",136 nM
same,potency estimated from few doses,"AURKB; compound concentrations:100 nM and 1000 nM (sheet 'Lestaurtinib' of Supplementary Table 1),run:Lestaurtinib_03260_R2,Plate:MR033",243 nM
same,potency estimated from few doses,"CDKL5; compound concentrations:100 nM and 1000 nM (sheet 'Lestaurtinib' of Supplementary Table 1),run:Lestaurtinib_02339_R1,Plate:MR001",72.5 nM
same,potency estimated from few doses,"CDKL5; compound concentrations:100 nM and 1000 nM (sheet 'Lestaurtinib' of Supplementary Table 1),run:Lestaurtinib_02339_R2,Plate:MR001",37.7 nM
same,potency estimated from few doses,"CDKL5; compound concentrations:100 nM and 1000 nM (sheet 'Lestaurtinib' of Supplementary Table 1),run:Lestaurtinib_02364_R1,Plate:MR002",5.84 nM
same,potency estimated from few doses,"CDKL5; compound concentrations:100 nM and 1000 nM (sheet 'Lestaurtinib' of Supplementary Table 1),run:Lestaurtinib_02364_R3,Plate:MR002",158 nM
same,potency estimated from few doses,"CDKL5; compound concentrations:100 nM and 1000 nM (sheet 'Lestaurtinib' of Supplementary Table 1),run:Lestaurtinib_02367_R2,Plate:MR003",373 nM
same,potency estimated from few doses,"CDKL5; compound concentrations:100 nM and 1000 nM (sheet 'Lestaurtinib' of Supplementary Table 1),run:Lestaurtinib_02367_R3,Plate:MR003",37.9 nM
same,potency estimated from few doses,"CDKL5; compound concentrations:100 nM and 1000 nM (sheet 'Lestaurtinib' of Supplementary Table 1),run:Lestaurtinib_02381_R1,Plate:MR004",135 nM
same,potency estimated from few doses,"CDKL5; compound concentrations:100 nM and 1000 nM (sheet 'Lestaurtinib' of Supplementary Table 1),run:Lestaurtinib_02381_R2,Plate:MR004",149 nM
same,potency estimated from few doses,"CDKL5; compound concentrations:100 nM and 1000 nM (sheet 'Lestaurtinib' of Supplementary Table 1),run:Lestaurtinib_02381_R3,Plate:MR004",269 nM
same,potency estimated from few doses,"CDKL5; compound concentrations:100 nM and 1000 nM (sheet 'Lestaurtinib' of Supplementary Table 1),run:Lestaurtinib_02407_R1,Plate:MR005",43.6 nM
same,potency estimated from few doses,"CDKL5; compound concentrations:100 nM and 1000 nM (sheet 'Lestaurtinib' of Supplementary Table 1),run:Lestaurtinib_02407_R2,Plate:MR005",167 nM
same,potency estimated from few doses,"CDKL5; compound concentrations:100 nM and 1000 nM (sheet 'Lestaurtinib' of Supplementary Table 1),run:Lestaurtinib_02437_R1,Plate:MR007",32 nM
same,potency estimated from few doses,"CDKL5; compound concentrations:100 nM and 1000 nM (sheet 'Lestaurtinib' of Supplementary Table 1),run:Lestaurtinib_02437_R2,Plate:MR007",113 nM
same,potency estimated from few doses,"CDKL5; compound concentrations:100 nM and 1000 nM (sheet 'Lestaurtinib' of Supplementary Table 1),run:Lestaurtinib_02437_R3,Plate:MR007",2.19 nM
same,potency estimated from few doses,"CDKL5; compound concentrations:100 nM and 1000 nM (sheet 'Lestaurtinib' of Supplementary Table 1),run:Lestaurtinib_02438_R1,Plate:MR008",8.7 nM
same,potency estimated from few doses,"CDKL5; compound concentrations:100 nM and 1000 nM (sheet 'Lestaurtinib' of Supplementary Table 1),run:Lestaurtinib_02438_R2,Plate:MR008",181 nM
same,potency estimated from few doses,CDKL5; [1],176 nM
same,potency estimated from few doses,CDKL5; [2],27.1 nM
same,potency estimated from few doses,"CDKL5; compound concentrations:100 nM and 1000 nM (sheet 'Lestaurtinib' of Supplementary Table 1),run:Lestaurtinib_02443_R3,Plate:MR009",41.7 nM
same,potency estimated from few doses,CDKL5; [3],70.4 nM
same,potency estimated from few doses,"CDKL5; compound concentrations:100 nM and 1000 nM (sheet 'Lestaurtinib' of Supplementary Table 1),run:Lestaurtinib_02473_R3,Plate:MR010",212 nM
same,potency estimated from few doses,"CDKL5; compound concentrations:100 nM and 1000 nM (sheet 'Lestaurtinib' of Supplementary Table 1),run:Lestaurtinib_02482_R1,Plate:MR011",33.6 nM
same,potency estimated from few doses,"CDKL5; compound concentrations:100 nM and 1000 nM (sheet 'Lestaurtinib' of Supplementary Table 1),run:Lestaurtinib_02482_R2,Plate:MR011",27.4 nM
same,potency estimated from few doses,CDKL5; [4],190 nM
same,potency estimated from few doses,CDKL5; [5],449 nM
same,potency estimated from few doses,"CDKL5; compound concentrations:100 nM and 1000 nM (sheet 'Lestaurtinib' of Supplementary Table 1),run:Lestaurtinib_02496_R1,Plate:MR013",14.9 nM
same,potency estimated from few doses,CDKL5; [6],298 nM
same,potency estimated from few doses,"CDKL5; compound concentrations:100 nM and 1000 nM (sheet 'Lestaurtinib' of Supplementary Table 1),run:Lestaurtinib_02566_R3,Plate:MR014",21.2 nM
same,potency estimated from few doses,CDKL5; [7],389 nM
